Bioassay records from PubChem.
Pf Dd2 growth = inhibitors of Plasmodium falciparum Dd2 growth; P. falciparum Dd2 growth, SYBR Green, 72 h; actives 4.3% (n = 120,000); Potency, µM (highest dose often 28.9 µM), without a hit: at the highest dose activity, negative = inhibition, most hits filed as inhibitors; active means well fitted inhibition curve with a large enough effect;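 further: plate controls were DMSO vehicle for no effect and reference drug for full effect; nearly all actives have a fitted effect of over 65% in size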
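Infected erythrocytes (Dd2, 0.3% parasitemia, 2.5% hematocrit final) are added to compound in RPMI-1640/Albumax II medium, grown 72 h at 37C in low oxygen, then lysed with saponin/Triton-X containing SYBR Green and read by fluorescence.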
* = called active by the depositor; i = inactive; [ ] = remark or other dose. This excerpt belongs to a sample that is enriched for hits. Potency means the concentration at half of the fitted maximal effect.

SMILES | Pf Dd2 growth
O=C(NCCOc1ccccc1)c1nc2c(o1)CCN(Cc1cccs1)CC2 | i
Cc1cccc(C(=O)Nc2sc3c(c2C(=O)Nc2ccccc2)CCC3)c1 | 33%
COc1ccc2nc(C[C@@H]3C[C@@H](C(C)C)[C@H](CNC(=O)CCC(=O)O)C=C3C)[nH]c2c1 | -23%[44.1 µM]
c1ccc(-c2noc(-c3cncnc3Nc3ccc4c(c3)OCCO4)n2)cc1 | i
Cc1noc(C)c1CN1CCC(NC(=O)C2CCC2)CC1 | 21%
CCn1ccc(C(=O)N2CCC(N3C(=O)C(OCC4CC4)C34CCCCC4)CC2)n1 (stereo unspecified) | -25%
O=C(N[C@H]1CCN2C(=O)c3cc(-c4ccsc4)ccc3NC(=O)[C@H]12)c1cnccn1 | -14%[44.1 µM]
COC(=O)c1cc2sc(C)cc2n1Cc1cccc(OC)c1 | 10µM*
CCC(C)NC(=O)N1CCC(c2nn(CC(=O)NC)c3c2COCC3)CC1 (stereo unspecified) | 26%[5.79 µM]
COc1ccc(CN2C(=O)[C@@H]3C[C@@H](CN3C3CCCC3)Oc3ccccc32)cc1 | 10µM*
CCCNC(=O)N(C1CCOCC1)C1CCN(S(=O)(=O)c2cn(C)cn2)CC1 | -1%
O=C(NC1CCN(c2ccc(F)cc2)C1=O)c1ccc(Cl)s1 (stereo unspecified) | i
O=C(NCC1CCCN(C(=O)c2cc(=O)[nH]c(=O)[nH]2)C1)c1cccs1 (stereo unspecified) | 0%
COc1ccc(C(=O)N2CCC(N3CCNC3=O)CC2)cc1 | 4%[44.1 µM]
CCOC(=O)C1(Cc2ccc(Cl)cc2)CCN(Cc2ccc(OC)cc2O)CC1 | 0.089µM*
Cc1noc(C)c1CNCC1(CO)C[C@@H](O)[C@@H](O)C1 (stereo partly specified) | -10%[44.1 µM]
O=C(CCS(=O)(=O)c1ccccc1)N(Cc1cccnc1)c1nc2ccc(F)cc2s1 | i
COC(=O)[C@@H]1Cc2nc[nH]c2CN1C(C)C | 4%[44.1 µM]
O=C(NCCCN1CCN(c2ccccc2F)CC1)c1ccc2nc(CCc3ccccc3)oc2c1 | 11µM*
COCCNC(=O)C[C@@H]1C[C@H]2O[C@H](CNCc3ccccc3C(F)(F)F)[C@@H](O)[C@H]2O1 | -19%[44.1 µM]
CCOc1ccccc1CNC(=O)c1cn(-c2ccc(OC)cc2)c(=O)c2ccccc12 | 8.9µM*
CS(=O)(=O)N1CCC(C2CCN(C(=O)c3ccc4[nH]ccc4c3)C2)CC1 (stereo unspecified) | -11%
Cc1ccc(O)c(CN2CCC(C3(c4ccccn4)NC(=O)NC3=O)CC2)c1 (stereo unspecified) | -19%
CCOC(=O)c1c(C)oc2ncnc(Nc3ccc(OCC)cc3)c12 | -1%
CCN(C(=O)Cn1cnc2onc(-c3ccc(F)cc3)c2c1=O)c1ccc(OC)cc1 | 11µM*
SMILES | Pf Dd2 growth
CCCOCc1cc(CN2CCN(c3ccccc3OC)CC2)c(O)c2ncccc12 | 2.8µM*
O=C1CCC2(CNC(=O)c3cnccn3)CCCC=C2N1 (stereo unspecified) | 1%
Cc1ccccc1-n1c(/C=C/c2ccccc2F)nc2ccccc2c1=O | 10µM*
COc1cccc(C(=O)c2sc(Nc3ccc(C)cc3C)c(S(=O)(=O)c3ccccc3)c2N)c1 | 10µM*
CCN1C(=O)c2ccccc2S(=O)c2ccc(C(=O)NCc3ccccc3OC)cc21 (stereo unspecified) | -20%
Cc1ccc(C)c(NC(=O)Cn2cc(S(=O)(=O)Cc3cccc(Cl)c3)c3ccccc32)c1 | 11%
COc1ccc(-c2noc([C@@H](C)NC(=O)c3cc(C)oc3C)c2C(=O)O)cc1 | 23%[44.1 µM]
CC(=O)N1CCN(C(=O)C[C@@H]2c3nc(NC(=O)C4CCCCC4)sc3C[C@@H]3[C@](C)(CO)[C@H](O)CC[C@]32C)CC1 | -3%
CCC(NS(=O)(=O)c1ccc(C(=O)NC2CC2)cc1)c1cnn(C)c1 (stereo unspecified) | 3%
Cc1ccc(C#N)c(N2CCCC(c3n[nH]c(=O)n3-c3ccccc3)C2)n1 (stereo unspecified) | -13%
COc1cc2c(cc1OC)C(COc1ccc3c(C)cc(=O)oc3c1)N(C(=O)c1ccc(Cl)cc1)CC2 (stereo unspecified) | 8.9µM*
Cc1ccccc1-n1nc(C)c(CCC(=O)N(C)C(C)C)c1Oc1ccccc1F | 6.3µM*
C[S+](=O)([O-])Nc1cccc(Nc2cnc3ccc(-c4ccccc4)nn23)c1 | 13µM*
N#Cc1ccc(C(=O)Nc2ccc3ncnc(N4CCCCC4)c3c2)cc1 | i
COc1ccc2[nH]c3c(c2c1)CCNC31CCN(C(=O)c2sc(C)nc2C)CC1 | -1%
O=C([C@H]1C[C@H](Oc2ccccc2)CN1C(=O)NCc1ccccc1)N1CCOCC1 | -2%
COc1cccc(-c2cc(C3CCN(S(=O)(=O)c4ccc(F)cc4F)CC3)[nH]n2)c1 | 7.1µM*
Fc1cccc(CN2CCCC3(CCN(c4cnccn4)C3)C2)c1F (stereo unspecified) | -4%
COC(=O)c1nc2n(n1)C(c1cc(OC)ccc1OC)C=C(c1ccc(Br)cc1)N2 (stereo unspecified) | 11%
CCOc1cccc(CN2CCC3(CC2)CC(CC(=O)N2CCCC2)CCO3)c1 (stereo unspecified) | 166%
Cc1noc([C@@H]2CN(C(=O)CC(C)(C)C)C[C@H]2CO)n1 | 1%
CC(=O)NC[C@H]1CCN(C(=O)c2ccc(C(F)(F)F)cc2)C[C@H]1N(C)C | 22%
Cn1ncc2c(C(=O)NCC3CC3)cc(-c3cccnc3)nc21 | 13µM*
CCCNC(=O)C1COC2(CCN(C(=O)c3ccc(F)cc3)CC2)N1C(=O)c1ccccc1 (stereo unspecified) | -13%
CCc1cccc(Nc2ncncc2-c2nc(-c3ccccc3)no2)c1 | -6%
SMILES | Pf Dd2 growth
COCC(=O)NC[C@@H]1CC[C@H]2C[C@@H]1C2(C)C | -4%[44.1 µM]
O=C(c1cccnc1)N1CC(COc2ccccc2)C2(C1)CN(c1ccccc1)C2 (stereo unspecified) | -26%[44.1 µM]
COCCC1(CO)CCCN(C(=O)c2ccc3c(c2)OCC(=O)N3)C1 (stereo unspecified) | -2%
CNC(=O)c1cccc2c1CCN2C(=O)Nc1ccc(C)cc1 | i
Cc1noc2c(-c3cccnc3NCCN(C)C)cc(-c3ccccc3)nc12 | i
COCCc1noc([C@@H]2CN(C(=O)CC3=CCCCC3)C[C@H]2CO)n1 | -13%
COCCOCC(=O)N1CCC(N2CC3CC(C2)[C@H]2CCCC(=O)N2C3)CC1 (stereo partly specified) | 1%
COc1cc2c(cc1OC)C(COc1ccc(C(C)C)cc1)N(C(=O)COc1ccccc1)CC2 (stereo unspecified) | 11µM*
CCN1CCC(O)(c2csc(CN(CC)CC)n2)CC1 | 4%[44.1 µM]
O=C(Nc1cccc(C(F)(F)F)c1)O[C@@H]1CO[C@H]2[C@@H]1OC[C@@H]2NC(=S)NC1CCCCC1 | -3%
Cc1cccc(C(=O)NC2CCN(c3cn[nH]c(=O)c3)CC2)c1 | 11%
